# Reference: PubChem BioAssay
# Tested on: Lefty1
# Assay: Lefty1 binders on small-molecule microarrays, primary screen, biochemical, small-molecule microarray, 635/667 nm fluorescence (AID 1139)
# Conditions: small-molecule microarray binding, fluorescence 635/667; higher = more signal
row,SMILES,composite z-score
1,CCN1C(=O)[C@H]2[C@H]3[C@H](O)[C@H](O)CC(=NOCC=C(C)CCC=C(C)C)[C@H]3CC[C@H]2C1=O,1.58
2,O=C1[C@H]2[C@H]3[C@H](O)[C@H](O)CC(=NOCc4ccccc4)[C@@H]3CC[C@H]2C(=O)N1C1CCCCC1,0.348
3,CC(C)=CCCC(C)=CCON=C1[C@H]2CCn3c(=O)n(Cc4cc5c(cc4Cl)OCO5)c(=O)n3[C@H]2[C@H](O)[C@@H]2O[C@H]12,0.889
4,CCCNC(=O)OC[C@H]1O[C@H](CCON=C[C@@H](OC)[C@H](C)C=CCC(=O)OC)C=C[C@@H]1Oc1ccc(OC)cc1,0.548
5,COC(=O)[C@H](C)NC(=O)[C@@H](C)CO,0.602
6,C=CCOC(=O)[C@H]1[C@@H]2C(=O)O[C@@H](c3ccccc3)[C@@H](c3ccccc3)N2[C@@H](c2ccc(OCCOC(=O)[C@H]3C[C@H]4C(=O)N5CCC[C@H]5C(=O)N4[C@H]3c3cccc(OCCO)c3)cc2)[C@]12C(=O)Nc1ccc(I)cc12,1.37
7,CCCCC(=C=CC[C@H](O)c1ccccc1OCCO)C[C@H](O)COCc1ccccc1,-0.0107
8,COc1ccc(-c2ccc3c(n2)CCCN3CC(O)CN2CCCc3nc(C)c(C)cc32)cc1 (stereo not drawn),1.05
9,C[C@H]1Cc2c(-c3ccccc3)nc3c(c2CO1)CN(CCOc1ccccc1)CC3,1.11

# Tested on: wheat germ agglutinin (Triticum aestivum), Alexa647-labelled
# Assay: wheat germ agglutinin binders on compound microarrays, profiling panel, artefact control for SMM control-protein annotation, biochemical, small-molecule microarray, 635/667 nm fluorescence (AID 1140);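 further: score merges 667 nm feature emission with signal to noise over triplicate slides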
# Conditions: WGA-A647 binding, 635 nm fluorescence, higher = more signal
row,SMILES,composite z-score
1,C=CC[C@@H]1C=C[C@H](ON=C2c3cc(OC)ccc3O[C@H](c3cccc(OC)c3)[C@H]2O)[C@@H](CO)O1,0.499
2,COCCOC(=O)N1C(=O)[C@@]2(c3cc(C#CCNC(N)=O)ccc31)[C@H](c1ccc(O)cc1)N1[C@H](c3ccccc3)[C@H](c3ccccc3)OC(=O)[C@H]1[C@@H]2C(=O)N1CCCCCCC1,0.566
3,CC(C)(C)N1C(=O)[C@H]2[C@H]3[C@H](O)[C@H](O)CC(=NOCc4ccccc4)[C@@H]3CC[C@H]2C1=O,0.441
4,O=C1C[C@]2(c3ccc([N+](=O)[O-])cc3)C(=O)N(CCN3CCOCC3)c3cc(CO)ccc3[C@H]2N1CC12CC3CC(CC(C3)C1)C2,0.551
5,CC[C@@H](c1ccccc1)n1c(=O)n2n(c1=O)[C@H]1[C@H](O)[C@@H]3O[C@@H]3C(=NOCC(C)C)[C@H]1CC2,-0.0401
6,O=C1[C@H]2[C@H]3[C@H](O)[C@H](O)CC(=NO[C@@H]4O[C@H](CO)[C@@H](O)[C@H](O)[C@H]4O)[C@@H]3CC[C@H]2C(=O)N1Cc1ccc2c(c1)OCO2,0.63
7,CC(C)=C1C(=O)C(c2ccccc2)=C2CN3C(=O)N(CCc4ccccc4)C(=O)[C@]3(Cc3ccc(F)cc3)[C@H]21,0.338
8,CO[C@@H]1COC(=O)CCC[C@@H](C)[C@H](OC)COC(=O)[C@H](Cc2ccccc2)NC(=O)CC=C[C@H]1C,-0.271
9,Cc1ccc(F)cc1S(=O)(=O)N[C@@H]1CCN(Cc2ccc(CC(C)C)cc2)C1,0.0831
10,CC(C)[Si]1(C(C)C)O[C@@H](c2ccccc2)c2cc(C3CC3)nc(-c3ccccc3)c21,0.105
11,COC(=O)[C@@]1(Cc2ccc(F)cc2)[C@H]2c3cc(C(=O)N(C)C)n(Cc4ccc(OC)c(OC)c4)c3C[C@H]2CN1C(=O)c1ccccc1,0.63
12,CCOC(=O)CCN1C(=O)[C@H]2[C@H]3[C@H](O)C=CC(=O)[C@@H]3CC[C@H]2C1=O,0.307
13,C[C@H](c1ccccc1)N1C(=O)[C@H]2[C@@H]3C(=CC[C@H]2C1=O)C(=O)[C@H]1O[C@H]1[C@H]3O,-0.0651
14,CS(=O)(=O)CCOC(=O)C1=CC(CCCO)=CC(c2cccs2)N(Cc2cccc(OC(F)(F)F)c2)C=C1C(=O)OCCS(C)(=O)=O (stereo not drawn),1.02
15,O=C1[C@H]2[C@H]3[C@H](O)[C@H](O)CC(=NO[C@@H]4O[C@H](CO)[C@@H](O)[C@H](O)[C@H]4O)[C@H]3CC[C@H]2C(=O)N1Cc1ccc2c(c1)OCO2,-0.205
16,Cc1cc2c(nc1C)CCCN2CC(C)ON=C1[C@H]2CCn3c(=O)n(-c4ccccc4)c(=O)n3[C@H]2[C@H](O)[C@@H]2O[C@H]12 (stereo partly drawn),0.075
17,Cc1cc(C)c(-c2cc([C@H](C)ON=C3[C@H]4CCn5c(=O)n(-c6ccccc6)c(=O)n5[C@H]4[C@H](O)[C@@H]4O[C@H]34)on2)c(C)c1,-0.0095
18,COc1ccc([Si](C)(C)[C@@H]2[C@@H](CCO)O[C@]3(C(=O)N(Cc4ccc(NC(C)=O)cc4)c4ccccc43)[C@H]2C)cc1,0.771
19,c1ccc(C2NCCc3c2[nH]c2ccccc32)cc1 (stereo not drawn),0.466
